MCF10A rerep – inducers of DNA re-replication in MCF 10A breast cells; MCF 10A DNA re-replication, Hoechst nuclear intensity, 48 h; Potency, µM (top dose mostly 46.1 µM), most hits filed as activators; 350,000 compounds, 2.9% hits; AID 624296; note: nearly all actives have a fitted effect of over 50% in size
PTAP TSG101 blk – blocks PTAP/TSG101 interaction to inhibit HIV-1 budding; Q99816; Potency, µM (top dose mostly 115 µM), actives largely listed as inhibitors; AID 493005; Fluorescence polarization, FITC-PTAP peptide / Tsg101 binding; 340,000 tested, under 10 active; active = well fitted inhibition curve with a large enough effect in the main read-out, with a control signal flat, not every such curve was filed as active; inconclusive = small, poorly fitted or top-dose-only effect, or effect the other way, or a change in a side signal; inactive = no such curve, though single readings can be large or run the other way
Target sequence (Q99816 whole entry, looked up): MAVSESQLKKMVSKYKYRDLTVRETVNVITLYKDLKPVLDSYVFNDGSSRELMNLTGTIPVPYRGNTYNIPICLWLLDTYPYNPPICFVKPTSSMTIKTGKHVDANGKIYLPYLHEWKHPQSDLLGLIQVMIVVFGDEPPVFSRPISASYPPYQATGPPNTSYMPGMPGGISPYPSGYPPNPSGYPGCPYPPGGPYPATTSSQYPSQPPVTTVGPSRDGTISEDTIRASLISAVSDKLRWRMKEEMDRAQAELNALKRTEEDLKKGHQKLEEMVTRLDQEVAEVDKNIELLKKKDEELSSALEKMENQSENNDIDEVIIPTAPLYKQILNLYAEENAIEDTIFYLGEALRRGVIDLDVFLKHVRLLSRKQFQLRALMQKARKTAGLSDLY
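Tsg101 binding domain (10 uM final) was mixed with compound and a FITC-labeled PTAP peptide (50 nM final) in HEPES pH 7.5 buffer with NaCl, Tween 20, EDTA and TCEP; fluorescence polarization was read after 20 min at r.t.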
KB-V1 MDR tox – KB-V1 MDR subline cytotoxicity | KB-V1 MDR cells viability, CellTiter-Glo, 72 h | Potency, µM (series often up to 46.1 µM), usual class: cytotoxic | AID 1347076 | 400,000 compounds, 3.4% hits; note: nearly all actives have a fitted effect of over 60% in size
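Compound-treated KB-V1 multidrug-resistant cells, 72 h, 37 degrees C; viability by CellTiter-Glo. Fitted qHTS curves give the values.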
KB-3-1 cytotox – KB-3-1 parental cell cytotoxicity; KB-3-1 viability, CellTiter-Glo ATP luminescence, 72 h; Potency, µM (titrated, usually from 46.1 µM), most hits filed as cytotoxic; 400,000 compounds, 1.4% hits; note: nearly all actives have a fitted effect of over 60% in size
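KB-3-1 parental drug-naive adenocarcinoma cells in DMEM/10% FBS, incubated 72 h at 37 C with pin-transferred compounds across a concentration series. Viability by CellTiter-Glo luminescence; concentration-response curves fitted after normalization.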
SW480 rereplic – inducers of DNA re-replication in SW480 colon cancer cells. 340,000 compounds, 1.8% hits. SW480 DNA re-replication, Hoechst DNA content imaging, 48 h. Potency, µM (titrated, usually from 46.1 µM), hits mostly activators. AID 624297; note: nearly all actives have a fitted effect of over 55% in size
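SW480 cells exposed to compounds for 48 hr at 37 C, 5% CO2, then Hoechst-stained 40 min. Nuclear DNA content imaged by fluorescence scanning (405 nm excitation, 500-530 nm emission); re-replication scored as increased high-intensity nuclei.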
PINK1 modulator – modulators of PINK1 expression; 410,000 compounds, 0.2% hits; AID 624263; PINK1 immunofluorescence, high-content cytometry, 24 h; Potency, µM (top dose mostly 76.6 µM), usual class: activators; active = well fitted activation curve with a large enough effect; inconclusive = small, poorly fitted or top-dose-only effect; cell line not stated here; note: nearly all actives have a fitted effect of over 65% in size
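Cells are seeded, rested 12 hours, then given compound at five concentrations or DMSO for 24 hours. After fixation, blocking and antibody staining, PINK1 amount and mitochondrial localization are scored; CCCP serves as control.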
Of the large screens only hits and unclear results are named; the others gave an inactive call. In the library only some 6.8% were active in any assay of this set; here they are far more common. Unless noted, calls come from the whole dose curve; as a rule, active = well fitted curve in the direction sought with a large enough effect; inconclusive = small, poorly fitted or top-dose-only effect, or another doubt; inactive = no such curve, though single readings can be large; an effect the other way counts as inactive or inconclusive.

Cn1c2ccccc2c2n[nH]c(=S)nc21	MCF10A rerep inconclusive, KB-V1 MDR tox 6.51µM, KB-3-1 cytotox inconclusive
CC(=O)N1c2ccccc2Sc2ccc3ccccc3c21	KB-V1 MDR tox inconclusive (no result: MCF10A rerep, PTAP TSG101 blk, SW480 rereplic)
O=C(O)CC1(CC(=O)NCc2ccc(F)cc2)CCCCC1	none
CC(=O)c1cccc(-c2ccnc3c2CC(C(=O)NCc2ccc(N4CCN(C)CC4)cc2)O3)c1 (stereo not drawn)	none (no result: MCF10A rerep, PTAP TSG101 blk, SW480 rereplic)
Cc1ccc(-c2ccc(=O)n(CC(=O)Nc3ccc(C(C)C)cc3)n2)cc1	none (no result: MCF10A rerep, PTAP TSG101 blk, SW480 rereplic)
CCCC(=O)NC1=C(Cl)C(=O)c2ccccc2C1=O	MCF10A rerep inconclusive, KB-V1 MDR tox inconclusive, KB-3-1 cytotox inconclusive, SW480 rereplic 6.5µM
COc1cccc(C(CC(=O)Nc2cccc3ccccc23)NC(=O)c2ccccc2)c1 (stereo not drawn)	KB-V1 MDR tox 5.8µM (no result: PTAP TSG101 blk)
COc1ccc(C2C3=C(CCCC3=O)N(CC(=O)O)C3=C2C(=O)CCC3)cc1Cl	MCF10A rerep 21µM, KB-V1 MDR tox inconclusive, SW480 rereplic inconclusive
CCOC(=O)C1=C(C)NC(=O)NC1c1ccc(-c2ccc(Cl)cc2)o1 (stereo not drawn)	MCF10A rerep inconclusive, KB-V1 MDR tox 21µM, KB-3-1 cytotox inconclusive
CCOC(=O)c1cc(NC(=O)C2C3CCC(O3)C2C(=O)O)cc(C(=O)OCC)c1 (stereo not drawn)	KB-V1 MDR tox 23µM (no result: PTAP TSG101 blk)
CSc1ccc(Cn2c(C)c(C(=O)NCc3ccc(F)cc3)sc2=O)cc1	KB-V1 MDR tox inconclusive, KB-3-1 cytotox inconclusive (no result: MCF10A rerep, PTAP TSG101 blk, SW480 rereplic)
CC(C)(C)C(=O)Nc1ccccc1C(=O)Nc1cccnc1	none
CCC1CCCCN1C(=O)CSc1nc(-c2ccc(OC)cc2)cc(C(F)(F)F)n1 (stereo not drawn)	none (no result: MCF10A rerep, PTAP TSG101 blk, SW480 rereplic)
CN(C)c1cc[n+](Cc2c(Cl)cccc2Cl)cc1	MCF10A rerep inconclusive, KB-3-1 cytotox 7.3µM
COc1ccc(OCC(=O)N2CCN(c3nnc(-c4ccccc4)c4ccccc34)CC2)cc1	KB-V1 MDR tox 2.59µM, KB-3-1 cytotox 23.1µM
COc1cc(-c2noc(CCC(=O)Nc3cc(C)ccc3C)n2)cc(OC)c1OC	none (no result: MCF10A rerep, PTAP TSG101 blk, SW480 rereplic)
CC1CCN(C(c2cccs2)c2nnnn2Cc2ccccc2)CC1 (stereo not drawn)	KB-V1 MDR tox 14.6µM, KB-3-1 cytotox inconclusive
FC(F)(F)c1ccc(NC(=S)NC2CCCCC2)cc1	KB-V1 MDR tox inconclusive, KB-3-1 cytotox inconclusive, PINK1 modulator inconclusive
Cc1ccc(CN(C(=O)COc2ccc(Br)cc2)c2ccccn2)o1	KB-V1 MDR tox inconclusive (no result: MCF10A rerep, PTAP TSG101 blk, SW480 rereplic)
Cc1cc2c(C)cc(=O)oc2c2c1NCCC2	MCF10A rerep 13µM, SW480 rereplic inconclusive
Cc1ccc(NC(=O)c2oc3ccc(S(=O)(=O)N4CCC5(CC4)OCCO5)cc3c2C)c(C)c1	none (no result: MCF10A rerep, PTAP TSG101 blk, KB-V1 MDR tox, KB-3-1 cytotox, SW480 rereplic)
CCCC1S/C(=N/N=C/c2ccc(C)cc2)N(Cc2ccc(OC)cc2)C1=O (stereo not drawn)	KB-V1 MDR tox 13µM, KB-3-1 cytotox inconclusive
Cc1ccc(NC(=O)c2ccc(F)cc2F)cc1	none
CCOc1ccc(Nc2ncnc3c2nc2n3CCCC2)cc1	none (no result: MCF10A rerep, PTAP TSG101 blk, KB-V1 MDR tox, KB-3-1 cytotox, SW480 rereplic)
COc1ccccc1-c1noc(-c2ccccc2C(=O)Nc2cccnc2)n1	KB-V1 MDR tox 10.3µM
Cc1ccc(CCNC(=O)c2ccc3c(c2)c(C)c(C)n3Cc2ccccc2)cc1	none (no result: MCF10A rerep, PTAP TSG101 blk, SW480 rereplic)
Cc1ccc(C(=O)Nc2onc3c2CCCC3)cc1	none (no result: MCF10A rerep, PTAP TSG101 blk, SW480 rereplic)
Cc1oc(-c2ccccc2NC(=O)c2ccccn2)nc1CNC(=O)c1cccc(C#CC(C)(C)O)c1	none (no result: MCF10A rerep, PTAP TSG101 blk, KB-V1 MDR tox, KB-3-1 cytotox, SW480 rereplic)
COc1ccc2c(c1)c1c(c(=O)n(-c3ccc(F)c(Cl)c3)c(=O)n1Cc1ccccc1C)n2C	none (no result: MCF10A rerep, PTAP TSG101 blk, SW480 rereplic)
O=C(Nc1cc(S(=O)(=O)N2CCOCC2)ccc1N1CCOCC1)c1cnccn1	KB-V1 MDR tox 10µM

Compound activity: PubChem BioAssay, National Center for Advancing Translational Sciences (NCATS)
